# Measurements taken from ChEMBL document CHEMBL1961873, “Compounds: GSK PKIS; Assays: Nanosyn kinase panel” (2012).
# Several values for one entry are separate records, joined by “and”; a condition that tells them apart may be missing. Equal entries are not always repeated.
# Assays:
# [1] = target: Serine/threonine-protein kinase MARK2 (Homo sapiens) (UniProt Q7KZI7); settings: at 1 µM
# [2] = target: PAS domain-containing serine/threonine-protein kinase (Homo sapiens) (UniProt Q96RG2); settings: at 0.1 µM
# [3] = target: PAS domain-containing serine/threonine-protein kinase (Homo sapiens) (UniProt Q96RG2); settings: at 1 µM
# [4] = target: Phosphorylase b kinase gamma catalytic chain, skeletal muscle/heart isoform (Homo sapiens) (UniProt Q16816); settings: at 0.1 µM
# [5] = target: Phosphorylase b kinase gamma catalytic chain, skeletal muscle/heart isoform (Homo sapiens) (UniProt Q16816); settings: at 1 µM
# [6] = target: T1, Phosphorylase b kinase gamma catalytic chain, liver/testis isoform (Homo sapiens) (UniProt P15735); settings: at 0.1 µM
# T1 sequence (whole entry): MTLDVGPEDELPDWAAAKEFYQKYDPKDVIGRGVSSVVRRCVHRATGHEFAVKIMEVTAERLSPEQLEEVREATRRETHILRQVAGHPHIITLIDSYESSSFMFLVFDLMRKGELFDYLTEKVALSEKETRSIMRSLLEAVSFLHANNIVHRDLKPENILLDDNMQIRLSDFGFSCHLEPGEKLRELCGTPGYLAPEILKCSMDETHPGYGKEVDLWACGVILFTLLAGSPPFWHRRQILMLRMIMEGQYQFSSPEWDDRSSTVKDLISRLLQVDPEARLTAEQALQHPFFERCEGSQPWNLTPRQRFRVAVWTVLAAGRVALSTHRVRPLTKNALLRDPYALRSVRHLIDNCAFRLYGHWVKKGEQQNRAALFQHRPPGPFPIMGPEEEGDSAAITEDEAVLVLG
# [7] = target: T1, Phosphorylase b kinase gamma catalytic chain, liver/testis isoform (Homo sapiens); settings: at 1 µM
# [8] = target: Serine/threonine-protein kinase pim-1 (Homo sapiens) (UniProt P11309); settings: at 0.1 µM
# [9] = target: Serine/threonine-protein kinase pim-1 (Homo sapiens) (UniProt P11309); settings: at 1 µM
# [10] = target: Serine/threonine-protein kinase pim-2 (Homo sapiens) (UniProt Q9P1W9); settings: at 0.1 µM
# [11] = target: Serine/threonine-protein kinase pim-2 (Homo sapiens) (UniProt Q9P1W9); settings: at 1 µM
# [12] = target: Serine/threonine-protein kinase pim-3 (Homo sapiens) (UniProt Q86V86); settings: at 0.1 µM
# [13] = target: Serine/threonine-protein kinase pim-3 (Homo sapiens) (UniProt Q86V86); settings: at 1 µM
# [14] = target: T2, MAP kinase-activated protein kinase 5 (Homo sapiens) (UniProt Q8IW41); settings: at 0.1 µM
# T2 sequence (whole entry): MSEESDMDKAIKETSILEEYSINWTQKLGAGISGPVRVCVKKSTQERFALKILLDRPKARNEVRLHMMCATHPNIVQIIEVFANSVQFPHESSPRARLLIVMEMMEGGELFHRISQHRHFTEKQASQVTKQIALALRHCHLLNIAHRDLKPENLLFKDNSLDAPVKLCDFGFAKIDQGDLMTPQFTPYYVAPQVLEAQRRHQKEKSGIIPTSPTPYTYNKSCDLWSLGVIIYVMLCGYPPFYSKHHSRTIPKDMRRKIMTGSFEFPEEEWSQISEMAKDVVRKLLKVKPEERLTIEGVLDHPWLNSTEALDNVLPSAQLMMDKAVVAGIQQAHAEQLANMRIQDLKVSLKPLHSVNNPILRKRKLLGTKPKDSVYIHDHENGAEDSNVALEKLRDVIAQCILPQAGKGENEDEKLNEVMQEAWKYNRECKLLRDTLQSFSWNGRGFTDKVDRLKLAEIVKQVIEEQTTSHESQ
# [15] = target: T2, MAP kinase-activated protein kinase 5 (Homo sapiens); settings: at 1 µM
# [16] = target: Serine/threonine-protein kinase SIK1 (Homo sapiens) (UniProt P57059); settings: at 0.1 µM
# [17] = target: Serine/threonine-protein kinase SIK1 (Homo sapiens) (UniProt P57059); settings: at 1 µM
# [18] = target: Serine/threonine-protein kinase SIK2 (Homo sapiens) (UniProt Q9H0K1); settings: at 0.1 µM
# [19] = target: Serine/threonine-protein kinase SIK2 (Homo sapiens) (UniProt Q9H0K1); settings: at 1 µM
# [20] = target: T3, Serine/threonine-protein kinase TBK1 (Homo sapiens) (UniProt Q9UHD2); settings: at 0.1 µM;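 note: values are the mean TBK1 inhibition, taken from the GSK PKIS screening data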
# T3 sequence (whole entry): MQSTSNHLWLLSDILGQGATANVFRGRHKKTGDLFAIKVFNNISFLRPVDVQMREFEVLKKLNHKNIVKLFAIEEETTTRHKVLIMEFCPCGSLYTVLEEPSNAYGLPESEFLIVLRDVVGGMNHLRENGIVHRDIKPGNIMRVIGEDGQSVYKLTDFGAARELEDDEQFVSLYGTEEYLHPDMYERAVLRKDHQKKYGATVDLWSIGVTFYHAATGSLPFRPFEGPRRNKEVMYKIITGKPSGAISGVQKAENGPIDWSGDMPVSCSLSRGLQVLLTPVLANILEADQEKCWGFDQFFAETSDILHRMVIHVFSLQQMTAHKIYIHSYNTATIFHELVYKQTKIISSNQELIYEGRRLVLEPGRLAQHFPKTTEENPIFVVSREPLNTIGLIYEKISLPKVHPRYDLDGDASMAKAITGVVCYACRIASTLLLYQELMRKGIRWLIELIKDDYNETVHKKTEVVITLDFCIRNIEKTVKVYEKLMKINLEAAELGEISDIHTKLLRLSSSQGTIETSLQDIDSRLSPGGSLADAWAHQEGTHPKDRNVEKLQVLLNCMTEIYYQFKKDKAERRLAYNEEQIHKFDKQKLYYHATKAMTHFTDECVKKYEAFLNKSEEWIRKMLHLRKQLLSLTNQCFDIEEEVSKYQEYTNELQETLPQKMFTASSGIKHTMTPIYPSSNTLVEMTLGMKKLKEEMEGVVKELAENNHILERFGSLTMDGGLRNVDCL
# Sequence of PAS domain-containing serine/threonine-protein kinase (Homo sapiens) (Q96RG2 whole entry, the tested form may be a part, canonical isoform): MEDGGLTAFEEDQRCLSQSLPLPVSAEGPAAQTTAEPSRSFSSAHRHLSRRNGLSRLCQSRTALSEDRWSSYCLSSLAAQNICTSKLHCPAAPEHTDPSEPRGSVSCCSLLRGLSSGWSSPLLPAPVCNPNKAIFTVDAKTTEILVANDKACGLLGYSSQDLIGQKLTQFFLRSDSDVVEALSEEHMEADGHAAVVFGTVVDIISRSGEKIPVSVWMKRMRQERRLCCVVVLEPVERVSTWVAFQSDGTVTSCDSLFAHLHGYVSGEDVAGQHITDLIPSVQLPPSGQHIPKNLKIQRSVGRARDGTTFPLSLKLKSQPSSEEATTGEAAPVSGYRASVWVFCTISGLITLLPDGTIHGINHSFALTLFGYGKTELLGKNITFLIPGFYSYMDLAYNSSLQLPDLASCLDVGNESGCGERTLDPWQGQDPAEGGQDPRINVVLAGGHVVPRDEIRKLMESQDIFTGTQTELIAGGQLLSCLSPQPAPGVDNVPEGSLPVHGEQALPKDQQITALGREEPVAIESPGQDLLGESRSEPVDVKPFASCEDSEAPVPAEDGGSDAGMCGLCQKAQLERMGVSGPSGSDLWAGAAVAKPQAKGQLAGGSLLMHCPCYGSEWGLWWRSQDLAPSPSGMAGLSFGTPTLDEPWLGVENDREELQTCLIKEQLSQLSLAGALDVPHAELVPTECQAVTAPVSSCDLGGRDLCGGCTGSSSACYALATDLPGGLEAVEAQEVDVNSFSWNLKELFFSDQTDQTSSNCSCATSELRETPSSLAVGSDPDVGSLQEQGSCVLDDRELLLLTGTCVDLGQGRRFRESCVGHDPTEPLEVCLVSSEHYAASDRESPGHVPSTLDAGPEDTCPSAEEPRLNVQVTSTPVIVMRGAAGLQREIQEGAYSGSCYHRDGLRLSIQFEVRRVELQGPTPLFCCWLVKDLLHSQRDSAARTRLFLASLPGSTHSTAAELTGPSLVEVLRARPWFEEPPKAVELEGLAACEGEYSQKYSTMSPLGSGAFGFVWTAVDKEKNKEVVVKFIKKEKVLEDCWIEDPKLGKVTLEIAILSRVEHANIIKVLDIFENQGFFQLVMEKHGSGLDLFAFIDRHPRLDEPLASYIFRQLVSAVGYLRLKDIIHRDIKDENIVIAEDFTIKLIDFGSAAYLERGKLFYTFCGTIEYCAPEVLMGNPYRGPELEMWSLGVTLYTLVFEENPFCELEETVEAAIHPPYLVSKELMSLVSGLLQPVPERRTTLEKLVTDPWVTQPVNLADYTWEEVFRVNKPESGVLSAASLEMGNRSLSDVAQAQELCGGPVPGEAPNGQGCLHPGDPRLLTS
# Sequence of Phosphorylase b kinase gamma catalytic chain, skeletal muscle/heart isoform (Homo sapiens) (Q16816 whole entry, looked up, canonical isoform): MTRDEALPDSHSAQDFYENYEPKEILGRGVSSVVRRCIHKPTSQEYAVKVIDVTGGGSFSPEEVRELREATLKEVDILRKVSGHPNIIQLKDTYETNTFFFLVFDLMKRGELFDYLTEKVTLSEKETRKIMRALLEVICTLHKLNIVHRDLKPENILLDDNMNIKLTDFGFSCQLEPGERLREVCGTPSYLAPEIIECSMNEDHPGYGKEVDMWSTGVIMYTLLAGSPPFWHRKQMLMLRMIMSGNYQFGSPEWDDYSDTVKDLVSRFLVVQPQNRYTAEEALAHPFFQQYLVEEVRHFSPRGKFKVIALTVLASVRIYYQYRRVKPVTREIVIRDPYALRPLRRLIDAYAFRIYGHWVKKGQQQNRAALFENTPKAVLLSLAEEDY
# Sequence of Serine/threonine-protein kinase SIK2 (Homo sapiens) (Q9H0K1 whole entry, looked up): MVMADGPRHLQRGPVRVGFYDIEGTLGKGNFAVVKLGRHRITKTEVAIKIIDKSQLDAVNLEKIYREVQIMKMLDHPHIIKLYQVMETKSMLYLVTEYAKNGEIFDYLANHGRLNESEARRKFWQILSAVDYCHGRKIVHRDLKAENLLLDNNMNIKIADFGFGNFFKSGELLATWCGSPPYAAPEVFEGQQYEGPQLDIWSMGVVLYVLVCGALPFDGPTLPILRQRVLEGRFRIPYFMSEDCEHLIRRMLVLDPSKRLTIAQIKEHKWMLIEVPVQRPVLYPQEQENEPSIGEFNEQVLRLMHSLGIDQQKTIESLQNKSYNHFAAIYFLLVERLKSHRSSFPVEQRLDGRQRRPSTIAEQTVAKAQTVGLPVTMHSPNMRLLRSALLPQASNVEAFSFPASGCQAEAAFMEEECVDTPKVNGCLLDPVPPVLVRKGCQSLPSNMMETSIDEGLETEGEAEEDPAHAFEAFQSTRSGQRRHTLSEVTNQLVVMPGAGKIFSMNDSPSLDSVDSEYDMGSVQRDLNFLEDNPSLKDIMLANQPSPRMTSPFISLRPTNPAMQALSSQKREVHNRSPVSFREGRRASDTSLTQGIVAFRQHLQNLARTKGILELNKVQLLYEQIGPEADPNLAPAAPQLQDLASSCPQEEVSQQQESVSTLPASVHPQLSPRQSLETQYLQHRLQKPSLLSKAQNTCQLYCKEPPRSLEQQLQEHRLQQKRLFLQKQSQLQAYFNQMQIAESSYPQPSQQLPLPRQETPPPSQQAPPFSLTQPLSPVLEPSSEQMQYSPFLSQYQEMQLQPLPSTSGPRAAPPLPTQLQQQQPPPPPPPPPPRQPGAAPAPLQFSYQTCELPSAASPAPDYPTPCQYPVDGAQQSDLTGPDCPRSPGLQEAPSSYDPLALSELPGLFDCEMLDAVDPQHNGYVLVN
# Sequence of Serine/threonine-protein kinase MARK2 (Homo sapiens) (Q7KZI7 whole entry, the tested form may be a part): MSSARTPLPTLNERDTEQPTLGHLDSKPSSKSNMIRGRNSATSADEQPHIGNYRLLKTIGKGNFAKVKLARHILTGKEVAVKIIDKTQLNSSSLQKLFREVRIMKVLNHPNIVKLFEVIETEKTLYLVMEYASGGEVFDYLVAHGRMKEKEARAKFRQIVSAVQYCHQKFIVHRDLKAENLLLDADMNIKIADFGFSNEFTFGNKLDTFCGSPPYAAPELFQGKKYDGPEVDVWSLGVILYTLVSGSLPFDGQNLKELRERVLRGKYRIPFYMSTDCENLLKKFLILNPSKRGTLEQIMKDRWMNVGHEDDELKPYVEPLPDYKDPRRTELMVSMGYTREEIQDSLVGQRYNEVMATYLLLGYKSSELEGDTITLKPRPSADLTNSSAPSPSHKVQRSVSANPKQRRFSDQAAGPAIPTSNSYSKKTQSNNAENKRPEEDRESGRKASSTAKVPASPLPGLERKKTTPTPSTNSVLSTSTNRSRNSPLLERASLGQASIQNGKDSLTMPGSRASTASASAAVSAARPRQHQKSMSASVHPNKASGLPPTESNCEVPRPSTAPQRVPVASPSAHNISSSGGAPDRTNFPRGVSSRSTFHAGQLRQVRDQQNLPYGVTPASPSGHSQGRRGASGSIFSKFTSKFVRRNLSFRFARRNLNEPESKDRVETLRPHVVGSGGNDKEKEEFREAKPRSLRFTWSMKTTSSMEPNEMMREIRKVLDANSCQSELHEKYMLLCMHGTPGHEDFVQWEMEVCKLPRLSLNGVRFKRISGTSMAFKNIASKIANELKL
# Sequence of Serine/threonine-protein kinase pim-1 (Homo sapiens) (P11309 whole entry, looked up): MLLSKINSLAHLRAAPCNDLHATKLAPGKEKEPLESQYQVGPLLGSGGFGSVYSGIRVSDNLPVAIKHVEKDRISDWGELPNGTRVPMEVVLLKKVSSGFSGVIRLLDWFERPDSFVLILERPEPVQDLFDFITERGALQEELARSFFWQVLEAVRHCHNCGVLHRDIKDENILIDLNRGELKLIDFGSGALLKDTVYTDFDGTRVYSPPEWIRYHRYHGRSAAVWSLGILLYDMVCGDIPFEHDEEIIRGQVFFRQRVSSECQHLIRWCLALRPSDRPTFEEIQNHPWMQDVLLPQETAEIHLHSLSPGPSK
# Sequence of Serine/threonine-protein kinase pim-2 (Homo sapiens) (Q9P1W9 whole entry, looked up): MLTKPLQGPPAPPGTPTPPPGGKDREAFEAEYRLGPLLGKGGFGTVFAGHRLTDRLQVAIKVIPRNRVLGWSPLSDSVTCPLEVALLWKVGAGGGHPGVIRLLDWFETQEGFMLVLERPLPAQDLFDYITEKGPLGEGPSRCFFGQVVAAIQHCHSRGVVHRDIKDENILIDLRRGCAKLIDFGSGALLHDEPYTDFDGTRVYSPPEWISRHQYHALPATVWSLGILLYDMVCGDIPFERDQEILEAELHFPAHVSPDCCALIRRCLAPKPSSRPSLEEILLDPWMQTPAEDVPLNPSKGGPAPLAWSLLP
SMILES,inhibition [1],inhibition [2],inhibition [3],inhibition [4] [%],inhibition [5],inhibition [6],inhibition [7],inhibition [8],inhibition [9],inhibition [10],inhibition [11],inhibition [12],inhibition [13],inhibition [14],inhibition [15],inhibition [16],inhibition [17],inhibition [18],inhibition [19],inhibition [20]
N#Cc1ccc2c(-c3ccnc(NC4CC4)n3)c(-c3ccc(F)cc3)nn2c1,0.62%,1.11%,0.62%,0.42,2.62%,1.29%,0.44%,-0.01%,-1.52%,-0.15%,0.72%,-0.27%,-0.29%,0.61%,-0.5%,4.86%,23.5%,24.1%,68.9%,1.15%
COc1ccc(Nc2ncc(-c3ccccc3)o2)cc1OC,16.8%,0.54%,0.81%,5.28,28.9%,0.22%,2.01%,1.41%,2.22%,1.11%,1.95%,0.89%,1.57%,-0.17%,-1.05%,2.55%,28.9%,1.69%,39%,-0.12%
COC(=O)Nc1nc2cc(Oc3ccc(NC(=O)Nc4ccccc4)cc3)ccc2[nH]1,-0.9%,0.34%,1.02%,4.15,5.64%,4.43%,6.25%,-0.24%,0.02%,0.15%,0.64%,-0.27%,0.79%,1.73%,2.59%,1.17%,7.79%,1.28%,9.23%,-0.2%
CS(=O)(=O)Nc1ccc(-c2cc(-c3ccccc3)cc(C(N)=O)c2N)cc1,4.64%,-0.01%,-0.36%,1.44,4.26%,1.4%,0.02%,0.69%,1.67%,-0.48%,0.82%,0.62%,1.22%,0.73%,3.19%,1.69%,7.99%,-1.02%,3.58%,1.82%
COC(=O)Nc1nc2ccc(Oc3ccc(NC(=O)Nc4cc(C(F)(F)F)ccc4F)cc3)cc2s1,-0.26%,-0.29%,-0.57%,-9.77,1.81%,-0.83%,-1.17%,0.9%,1.19%,-0.21%,0.12%,0.39%,0.5%,0.07%,-0.36%,-0.78%,0.54%,0.97%,-6.65%,-0.35%
CNC(=O)c1ncccc1Nc1nc(Nc2cc3c(cc2OC)CCCN3C(=O)CN(C)C)nc2[nH]ccc12,4.82%,0.42%,-3.51%,5.77,26.6%,5.37%,3.8%,18.9%,65.9%,1.04%,5.43%,2.42%,22.6%,0.95%,0.65%,4.63%,6.54%,3.05%,0.1%,5.66%
COc1c(C(N)=O)cc(-c2ccc(Cl)cc2)cc1-c1ccc(S(N)(=O)=O)cc1,1.57%,-2.39%,-1.49%,0.45,3.12%,3.72%,5.17%,1.83%,2.23%,-0.64%,-0.88%,-0.2%,0.43%,1.35%,2.31%,10.7%,16.1%,8.28%,6.93%,4.69%
CN1CCC(n2cnc(-c3ccc(F)cc3)c2-c2ccnc(NCCO)n2)CC1,-0.08%,0.82%,0.93%,2.34,5.88%,4.56%,7.31%,0.34%,1.55%,0.95%,2.65%,1.55%,5.22%,1.7%,4.06%,2.04%,6.87%,4.44%,16.6%,-0.04%
CN1CCN(Cc2ccc(-c3cc4ncnc(Nc5ccc(OCc6cccc(F)c6)c(Cl)c5)c4s3)o2)CC1,2.8% and -1.69%,1.09% and -0.73%,0.63% and 0.18%,4.48,6.3% and 12.4%,3.47% and 7.21%,2.85% and 9.87%,-0.54% and 0.21%,1.02% and 0.98%,-0.52% and 0.67%,0.42% and 1.37%,-0.99% and -1.6%,0.95% and 2.39%,0.79% and 1.52%,0.84% and 3.86%,4.03% and 8.14%,12.8% and 15.9%,2.15% and 4.89%,1.94% and 9.4%,1.51% and 5%
NS(=O)(=O)c1ccc(N/N=C2\C(=O)Nc3cccc(CCc4ccncc4)c32)cc1,4.73%,1.68%,1%,4.94,11.7%,0.33%,-0.92%,0.54%,1.13%,0.11%,0.64%,0.22%,0.75%,0.36%,0.28%,1.17%,2.64%,2.91%,-0.94%,1.99%
c1ccc(-c2n[nH]cc2-c2ccnc(-c3ccc(OCCn4ccnc4)cc3)c2)nc1,-0.66%,-0.73%,-0.48%,2.85,6.86%,-0.35%,3.4%,0.32%,0.45%,0.56%,0.26%,0.51%,0.09%,0.48%,1.25%,1.64%,6.26%,0.8%,10%,0.6%
Cc1nnc(-c2cccc(-c3ccc(C(=O)NCC4CC4)cc3)c2)o1,1.69%,0.89%,0.76%,3.57,5.91%,7.39%,7.38%,-0.37%,1.97%,0.91%,1.27%,1.21%,5.19%,2.14%,4.28%,7.04%,10.7%,12.9%,5.76%,2.51%
OCCCNc1nccc(-c2c(-c3ccc(F)cc3)nn3cc(C(F)(F)F)ccc23)n1,1.92%,-0.08%,-2.07%,2.26,5.59%,2.88%,-0.79%,0.12%,1.6%,0.32%,-0.96%,-0.81%,-0.18%,-0.21%,-1.07%,5.25%,6.5%,7.07%,16.9%,2.49%
